# Assay outcomes deposited in PubChem BioAssay by The Scripps Research Institute Molecular Screening Center.
# FBW7 activator = activators of human E3 ligase FBW7. AlphaScreen FBW7–phospho-cyclin E peptide binding, activator screen. actives 0.13% (n = 650,000). AID 1259310. normalized activity (activation), % at 26.1 µM; in the data active = normalized activity above about 1.9%;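 also: purified mutant Fbw7 with reduced substrate affinity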
# TEAD-YAP block = TEAD-YAP interaction inhibition. inhibition, % at 9.12 µM. actives 1.4% (n = 640,000). HEK-TIYL cells, TEAD-Gal4/YAP UAS-luciferase luminescence; in the data active = inhibition above about 32%;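 also: 0% = median of test compound wells and 100% = reference inhibitor wells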
# MITF inh = human MITF inhibition, primary screen | O75030 | AlphaScreen MITF homodimerization, bead proximity signal | inhibition, % at 2.6 µM | actives 0.91% (n = 650,000); in the data active = inhibition above about 50%;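 also: 0% = vehicle wells with protein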
# GPR151 ag = human GPR151 activation; AID 1508602; activation, % at 11.2 µM; PathHunter beta-arrestin GPR151 cells, luminescence; actives 1% (n = 650,000); Q8TDV0; in the data active = activation above about 4.9%;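 also: 0% = median of compound wells and 100% = cells with positive control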
# Target sequence (Q8TDV0 whole entry, looked up): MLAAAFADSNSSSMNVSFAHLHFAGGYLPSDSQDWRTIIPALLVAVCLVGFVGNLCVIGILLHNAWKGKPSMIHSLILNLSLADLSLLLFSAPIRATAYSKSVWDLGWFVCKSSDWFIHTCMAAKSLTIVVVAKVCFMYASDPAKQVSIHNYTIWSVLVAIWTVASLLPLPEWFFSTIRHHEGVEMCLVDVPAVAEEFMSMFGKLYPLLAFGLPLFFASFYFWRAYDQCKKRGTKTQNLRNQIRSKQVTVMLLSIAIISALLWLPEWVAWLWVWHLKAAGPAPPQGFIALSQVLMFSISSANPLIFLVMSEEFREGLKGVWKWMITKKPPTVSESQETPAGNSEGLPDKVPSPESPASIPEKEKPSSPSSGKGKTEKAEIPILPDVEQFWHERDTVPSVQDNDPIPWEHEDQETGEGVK
# Starred values were filed as active, the others as inactive. Hits are enriched below; roughly 3.5% of the tested compounds scored in any of these assays.
SMILES,FBW7 activator,TEAD-YAP block,MITF inh,GPR151 ag
COc1ccc(N=Cc2sc3ccccc3c2O)cc1,0,85*,-9,-10
COc1cccc(-c2nnc3sc(CN4CCCCC4)cn23)c1,0,48*,0,-1
O=C(c1cc(COc2ccc3ncccc3c2)on1)N1CCCC(O)C1 (stereo not given),0,10,5,0
O=C(O)c1cc(S(=O)(=O)Nc2ccc(C(F)(F)F)cc2)ccc1F,1,-3,18,-1
CNC(=O)c1ccccc1Nc1cc(Nc2ccc(N3CCOCC3)cc2)ncc1C(F)(F)F,0,75*,0,0
O=C(CCN1C(=O)/C(=C/C=C/c2ccccc2)SC1=S)Nc1ccccn1,1,12,27,1
Oc1cccc(-c2cnn3c(NCc4ccccn4)ccnc23)c1,-1,56*,14,-1
CC(=O)C1=C(C)NC(SCc2ccc(F)cc2)=C(C#N)[C@@H]1c1ccccc1[N+](=O)[O-],0,-1,21,-1
Cc1ccc(C)c(NC(=O)CN(C)C(=O)CCl)c1,0,73*,-1,-1
CNC(=O)c1ccccc1Nc1cc(Nc2cccnc2)ncc1C(F)(F)F,0,14,5,-1
O=C1CCCC2=C1C(c1ccc(O)cc1)Nc1ccc(C(=O)c3ccccc3)cc1N2 (stereo not given),0,34*,4,0
Cc1ccc2nc(C3C(=O)c4ccccc4C3=O)ccc2c1,0,54*,4,3
COc1cccc(C(=O)N2CCN(Cc3cccc4ccccc34)CC2)c1,0,1,33,1
O=C(/C=C/c1ccc([N+](=O)[O-])cc1)Nc1cccc(F)c1,0,-54,3,-4
Cc1ccc(-n2c(C)cc(C(=O)Cn3nc(C)c(C)c(C#N)c3=O)c2C)cc1C,0,0,9,0
CCOc1cc(C2C(C(N)=O)=C(C)Nc3nnnn32)ccc1OCc1ccccc1 (stereo not given),0,15,19,1
COc1ccc(/C=C2\C(=N)N3N=C(N4CCCCC4)SC3=NC2=O)cc1OC,0,-12,7,2
Cc1ccc(C(=O)c2sc3nc4c(cc3c2N)CCC4)c(C)c1,2.0*,-21,8,0
CN(CC(=O)Nc1cccc(F)c1)CC(=O)Nc1ccccc1-c1ccccc1,0,2,-1,0
Cc1ccc(C2=N/C(=C\c3ccccc3OC(=O)c3ccc(Br)cc3)C(=O)O2)cc1,0,37*,-7,0
c1cnc2c(-c3cnc4c(Nc5ccc6[nH]ccc6c5)nccn34)cccc2c1,-1,55*,7,0
COc1ccc(-n2ncnc2-c2cccc(-n3ncc4cc(Nc5ccccc5F)ccc43)c2)cc1,0,38*,7,2
CCN(CC)CCNc1ccc(CO)c2sc3ccccc3c(=O)c12,0,34*,12,2
Cc1ccc(C)c(N2CCN(C(=O)CCN3C(=O)c4ccccc4C3=O)CC2)c1,0,9,-8,1
O=C(Cn1cnc2sc3c(c2c1=O)CCCC3)Nc1cccc(Cl)c1,0,-2,-3,-2
SMILES,FBW7 activator,TEAD-YAP block,MITF inh,GPR151 ag
Cc1cc(C)c2nc(-c3ccncc3)cc(C(=O)Nc3ccc(S(N)(=O)=O)cc3)c2c1,0,4,-2,0
O=c1c(Cl)c(Cl)cnn1C12CC3CC(CC(C3)C1)C2,0,78*,4,0
CCOc1ccc(NC(=O)c2cc(OC)c(OC)c(OC)c2)cc1,0,55*,-2,1
c1cc(Nc2cc(C3CC3)[nH]n2)cc(Nc2ccc(N3CCOCC3)cc2)n1,-1,85*,14,1
O=C1CSC(c2ccc(Cl)cc2)N1c1ccc(F)cc1 (stereo not given),0,9,14,2
Cc1nnc(SCC(=O)Nc2ccc3ccccc3c2)s1,2.0*,10,15,-1
Cc1[nH]n(-c2ccccc2)c(=O)c1/C=N/Nc1nnc(C)c(=O)[nH]1,0,15,101*,0
CC(NC(=O)C1CCN(Cc2ccccc2O)CC1)c1ccccc1 (stereo not given),0,2,19,2
c1ccc(-n2cnc3c(NCc4nc5ccccc5[nH]4)nc(N4CCN(Cc5ccc6c(c5)OCO6)CC4)nc32)cc1,0,71*,17,0
COC(=O)c1cccc(OCC(O)Cn2c(C)nc3ccccc32)c1 (stereo not given),0,39*,5,1
COc1ccc(N=C2SC(C(=O)N3CCC(C(N)=O)CC3)CC(=O)N2C)cc1 (stereo not given),0,9,-5,0
CC(=O)Nc1ccc(Nc2nc(Nc3cnccn3)nc3c2ncn3-c2ccsc2)cc1,3.7*,29,7,4
COc1cc(Br)cc(/C=N/NC(=O)c2ccccc2O)c1O,0,72*,36,-1
CCOc1ccc2ccc(OCC)c(/C=C3/NC(=S)NC3=O)c2c1,0,57*,-3,-1
Cc1cc(OCC(=O)Nc2ccc(C(=O)OC3CCCCC3)cc2)ccc1Cl,0,84*,18,2
C/C(O)=C/c1nc2cccnc2nc1/C=C(/C)O,0,7,73*,-1
O=C(Nc1ccc(-n2cccn2)cc1)C1CCN(Cc2nc3c(s2)CCCC3)CC1,0,38*,-5,0
COc1ccc(CCNc2nc(-c3cccc(C(C)=O)c3)nc3c2ncn3-c2ccsc2)cc1,0,-1,0,1
CC(C)(C)C(=O)Nc1ccc(C(=O)Nc2cccc(O)c2)cc1,0,64*,8,-2
CCCCc1ccc(N2CC(C(=O)Nc3nccs3)CC2=O)cc1 (stereo not given),0,-4,-15,-1
CC(C)n1c(CN(C)Cc2ccccc2)nc2c1c(=O)n(C)c(=O)n2C,0,50*,7,2
COc1cc(NC(=O)CSc2ccc(C(=O)O)cn2)cc(OC)c1,0,-11,-1,0
C/C(=N\NC(=O)c1ccc(O)c(O)c1)c1ccc(Br)c([N+](=O)[O-])c1,0,32*,20,-2
COc1ccc(NS(=O)(=O)c2ccc(Oc3ccccc3OC)cc2)cc1,0,33*,7,0
Cc1ccn2cc(-c3ccc([N+](=O)[O-])cc3)nc2c1,0,-1,11,-4
SMILES,FBW7 activator,TEAD-YAP block,MITF inh,GPR151 ag
O=C1NC(c2ccc(-c3ccccc3)cc2)Nc2ccccc21 (stereo not given),0,40*,-12,-1
CCNc1nc(Sc2cc(C)nc(Cl)n2)nc(N2CCOCC2)n1,0,-4,-8,1
O=C(O)c1ccc(C(=O)Nc2ccccc2S(=O)(=O)Nc2nccs2)cc1,3.7*,-4,9,-1
COC(=O)c1ccccc1NC(=O)c1ccccc1OC,0,3,6,1
Cc1ccc(C(=O)n2nc(-c3ccco3)nc2N)cc1,0,3,16,0
CN1CCN(c2ncn(-c3ccc(Nc4nccc(-c5cc(F)cc(N(C)C)c5)n4)cc3)n2)CC1,0,35*,2,0
Clc1cncc(Cl)c1N1CCN(c2ccc(-c3cccnc3)cn2)CC1,0,50*,16,0
O=C(Nc1nc(-c2ccc3ccccc3c2)cs1)c1cc([N+](=O)[O-])ccc1Cl,0,37*,1,0
Cc1ccc(NNC(=S)NCC2CCCO2)c(C)c1 (stereo not given),0,-11,24,-1
